Measured values from paper PMC11062922 (Nature Chemical Biology, 2023).
Read-outs that look alike come from different tables or passages of the source.

Legend:
Set-up in all cases: species or system human, MV4-11 + K-562 + COLO205 + SK-N-BE2 + OVCAR-8
ABL2 = details: read-out: apparent Kd, n = 1
ACVR1B = details: read-out: apparent Kd, n = 1
BTK = details: read-out: apparent Kd, n = 1
EPHB1 = details: read-out: apparent Kd, n = 1
LCK = details: read-out: apparent Kd, n = 1
MAPK14 = details: read-out: apparent Kd, n = 1
RPS6KA3 = details: read-out: apparent Kd, n = 1
BUB1 = details: read-out: apparent Kd, n = 1
MAP3K11 = details: read-out: apparent Kd, n = 1
PAK6 = details: read-out: apparent Kd, n = 1
CDC42BPB = details: read-out: apparent Kd, n = 1
PKN2 = details: read-out: apparent Kd, n = 1
PRKCA = details: read-out: apparent Kd; compound concentrations:100 nM and 1000 nM (sheet 'Samples'); n = 1
AURKB = details: read-out: apparent Kd, compound concentrations: 100 nM and 1000 nM (sheet 'Samples'), n = 1
NUAK2 = details: read-out: apparent Kd, compound concentrations: 100 nM and 1000 nM (sheet 'Samples'), n = 1
RPS6KB1 = details: read-out: apparent Kd, compound concentrations: 100 nM and 1000 nM (sheet 'Samples'), n = 1
MARK2 = details: read-out: apparent Kd, n = 1
[1] = compound concentrations:100 nM and 1000 nM (sheet 'Samples')

Work on `Cc1ccc2c(-c3ccncc3)c(-c3ccc(F)cc3)nn2c1.Cl` [GW461484A] yielded a potency estimated from few doses (ABL2; [1]) of 571 nM, a potency estimated from few doses (ACVR1B; [1]) of 696 nM and a potency estimated from few doses (BTK; [1]) of 801 nM. For the same molecule, the potency estimated from few doses (EPHB1; [1]) was 384 nM, the potency estimated from few doses (LCK; [1]) was 730 nM and the potency estimated from few doses (MAPK14; [1]) was 465 nM. It also gave a potency estimated from few doses (RPS6KA3; [1]) of 1950 nM.

Molecule `CCn1c(-c2nonc2N)nc2c(-c3ccccc3)ncc(OCCCN)c21.CCn1c(-c2nonc2N)nc2c(-c3ccccc3)ncc(OCCCN)c21.O=C(O)C(F)(F)F.O=C(O)C(F)(F)F` [GSK260205A] has a potency estimated from few doses (ACVR1B; compound concentrations: 100 nM and 1000 nM (sheet 'Samples'), CATDS: 3.5352360337843801E-2) of 755 nM, a potency estimated from few doses (BUB1; compound concentrations: 100 nM and 1000 nM (sheet 'Samples'), CATDS: 0.117322615111941) of 59 nM and a potency estimated from few doses (MAPK14; compound concentrations: 100 nM and 1000 nM (sheet 'Samples'), CATDS: 4.1756268177550598E-2) of 478 nM.

Molecule `Fc1ccc(-c2c(-c3ccncc3)[nH]c3cccnc23)cc1` [RO1153853-000] has a potency estimated from few doses (ACVR1B; compound concentrations: 100 nM and 1000 nM (sheet 'Samples'), CATDS: 6.54692284622726E-2) of 700 nM, a potency estimated from few doses (BUB1; compound concentrations: 100 nM and 1000 nM (sheet 'Samples'), CATDS: 4.9666048128405298E-2) of 1690 nM and a potency estimated from few doses (MAPK14; compound concentrations: 100 nM and 1000 nM (sheet 'Samples'), CATDS: 9.4137479402045199E-2) of 308 nM.

`Cl.Cl.NCC(C(=O)Nc1cc(Br)c(-c2ccnc3[nH]ccc23)s1)c1ccccc1.NCC(C(=O)Nc1cc(Br)c(-c2ccnc3[nH]ccc23)s1)c1ccccc1` (centres unmarked) [GSK1269851A] gave a potency estimated from few doses (ABL2; [1]) of 433 nM, a potency estimated from few doses (BTK; [1]) of 638 nM and a potency estimated from few doses (BUB1; [1]) of 2170 nM. The potency estimated from few doses (EPHB1; [1]) was 331 nM, the potency estimated from few doses (LCK; [1]) was 519 nM and the potency estimated from few doses (MAP3K11; [1]) was 2030 nM. The potency estimated from few doses (PAK6; [1]) was 710 nM and the potency estimated from few doses (RPS6KA3; [1]) was 1840 nM.

Molecule `NCCNS(=O)(=O)c1ccc(-c2ccnc3[nH]ccc23)cc1` [GSK977617A] has a potency estimated from few doses (ABL2; [1]) of 277 nM, a potency estimated from few doses (BTK; [1]) of 642 nM and a potency estimated from few doses (CDC42BPB; [1]) of 1700 nM. It also gave a potency estimated from few doses (EPHB1; [1]) of 463 nM, a potency estimated from few doses (LCK; [1]) of 515 nM and a potency estimated from few doses (MAP3K11; [1]) of 1370 nM. For the same molecule, the potency estimated from few doses (PAK6; [1]) was 1310 nM, the potency estimated from few doses (PKN2; [1]) was 1190 nM and the potency estimated from few doses (PRKCA) was 1270 nM.

`Cc1cccc(-c2nc(Nc3ccncc3)c3sccc3n2)n1` [GW869641X] was tested, and the potency estimated from few doses (ACVR1B; [1]) was 0.703 nM.

Work on `Clc1cc(Cl)cc(Nc2ccnc(Nc3cc(Cl)cc(Cl)c3)n2)c1` [GSK175726A] yielded a potency estimated from few doses (ABL2; compound concentrations: 100 nM and 1000 nM (sheet 'Samples'), CATDS: 0.155143101703651) of 7.68 nM, a potency estimated from few doses (AURKB; CATDS: 1.17744273258488E-2) of 461 nM and a potency estimated from few doses (BTK; compound concentrations: 100 nM and 1000 nM (sheet 'Samples'), CATDS: 2.6199359146872301E-2) of 82.1 nM. It also gave a potency estimated from few doses (EPHB1; compound concentrations: 100 nM and 1000 nM (sheet 'Samples'), CATDS: 3.1891027827673897E-2) of 60 nM, a potency estimated from few doses (LCK; compound concentrations: 100 nM and 1000 nM (sheet 'Samples'), CATDS: 2.0638344047220501E-2) of 125 nM and a potency estimated from few doses (PAK6; compound concentrations: 100 nM and 1000 nM (sheet 'Samples'), CATDS: 9.3443297736164402E-3) of 1060 nM. For the same molecule, the potency estimated from few doses (RPS6KA3; compound concentrations: 100 nM and 1000 nM (sheet 'Samples'), CATDS: 8.5170276758985107E-3) was 1660 nM.

`CN(c1ccc(NC(=O)Nc2cccc(Cl)c2)cc1)c1ccnc(N)n1.Cl` [GW830707A] was tested, and the potency estimated from few doses (ABL2; compound concentrations: 100 nM and 1000 nM (sheet 'Samples'), CATDS: 3.1249349132144801E-2) was 18.9 nM, the potency estimated from few doses (AURKB; CATDS: 1.11325754696811E-2) was 1010 nM and the potency estimated from few doses (BTK; compound concentrations: 100 nM and 1000 nM (sheet 'Samples'), CATDS: 1.93862363831281E-2) was 58.1 nM. For the same molecule, the potency estimated from few doses (CDC42BPB; compound concentrations: 100 nM and 1000 nM (sheet 'Samples'), CATDS: 1.55962433330884E-2) was 126 nM, the potency estimated from few doses (EPHB1; compound concentrations: 100 nM and 1000 nM (sheet 'Samples'), CATDS: 2.4630351484746099E-2) was 31.2 nM and the potency estimated from few doses (LCK; compound concentrations: 100 nM and 1000 nM (sheet 'Samples'), CATDS: 1.1469376819807401E-2) was 788 nM. The potency estimated from few doses (NUAK2; CATDS: 1.08459098062964E-2) was 1270 nM, the potency estimated from few doses (PAK6; compound concentrations: 100 nM and 1000 nM (sheet 'Samples'), CATDS: 1.07398015427933E-2) was 1390 nM and the potency estimated from few doses (RPS6KB1; CATDS: 1.09553659906664E-2) was 1160 nM.

In the case of `CCn1c(-c2nonc2N)nc2c(C#CCN)ncc(OCCCN)c21.O=C(O)C(F)(F)F` [GSK561866B], the potency estimated from few doses (PKN2; compound concentrations: 100 nM and 1000 nM (sheet 'Samples'), CATDS: 7.8850535448236003E-2) is reported as 1510 nM and the potency estimated from few doses (RPS6KB1; CATDS: 9.0745453411211097E-2) is reported as 699 nM.

In the case of `CC(C)N1CCC(n2cnc(-c3ccc(F)cc3)c2-c2ccnc(N)n2)CC1` [SB-223132], the potency estimated from few doses (ABL2; [1]) is reported as 723 nM, the potency estimated from few doses (BTK; [1]) is reported as 842 nM and the potency estimated from few doses (BUB1; [1]) is reported as 1670 nM. The potency estimated from few doses (EPHB1; [1]) was 656 nM, the potency estimated from few doses (LCK; [1]) was 880 nM and the potency estimated from few doses (MAPK14; compound concentrations: 100 nM and 1000 nM (sheet 'Samples'), CATDS: 8.3649714811029202E-2) was 40 nM. For the same molecule, the potency estimated from few doses (MARK2; [1]) was 1570 nM.

`O=C1N=C(NCCc2ccc(Cl)cc2)S/C1=C\c1ccc2ncccc2c1` [RO4498479-000] was tested, and the potency estimated from few doses (ABL2; compound concentrations: 100 nM and 1000 nM (sheet 'Samples'), CATDS: 1.7069961948359198E-2) was 201 nM, the potency estimated from few doses (AURKB; CATDS: 7.59982177866047E-3) was 1200 nM and the potency estimated from few doses (BTK; compound concentrations: 100 nM and 1000 nM (sheet 'Samples'), CATDS: 1.35831068182147E-2) was 297 nM. For the same molecule, the potency estimated from few doses (BUB1; compound concentrations: 100 nM and 1000 nM (sheet 'Samples'), CATDS: 7.8507646745445397E-3) was 1070 nM, the potency estimated from few doses (EPHB1; compound concentrations: 100 nM and 1000 nM (sheet 'Samples'), CATDS: 1.3764533210370701E-2) was 290 nM and the potency estimated from few doses (LCK; compound concentrations: 100 nM and 1000 nM (sheet 'Samples'), CATDS: 1.3202335772702E-2) was 313 nM. For the same molecule, the potency estimated from few doses (MAP3K11; compound concentrations: 100 nM and 1000 nM (sheet 'Samples'), CATDS: 8.9469693791647507E-3) was 733 nM, the potency estimated from few doses (MARK2; compound concentrations: 100 nM and 1000 nM (sheet 'Samples'), CATDS: 8.1372297919538004E-3) was 960 nM and the potency estimated from few doses (NUAK2; CATDS: 7.8006037154547897E-3) was 1100 nM. For the same molecule, the potency estimated from few doses (RPS6KA3; compound concentrations: 100 nM and 1000 nM (sheet 'Samples'), CATDS: 7.9720572811278097E-3) was 1020 nM.

With `CN(c1ccc(NC(=O)N2CCN(CCCN3CCOCC3)CC2)cc1)c1ccnc(Nc2ccc(CS(C)(=O)=O)cc2)n1.Cl` [GW830899A] the potency estimated from few doses (MAP3K11; compound concentrations: 100 nM and 1000 nM (sheet 'Samples'), CATDS: 1.83131031951747E-2) was 1980 nM, the potency estimated from few doses (MAPK14; compound concentrations: 100 nM and 1000 nM (sheet 'Samples'), CATDS: 2.4950407737396499E-2) was 905 nM and the potency estimated from few doses (MARK2; compound concentrations: 100 nM and 1000 nM (sheet 'Samples'), CATDS: 1.9891178500976402E-2) was 1550 nM.

In the case of `CCn1c(-c2nonc2N)nc2c(C#CC(C)(C)O)nc(OC[C@@H](N)c3ccccc3)cc21` [GSK938890A], the potency estimated from few doses (PAK6; compound concentrations: 100 nM and 1000 nM (sheet 'Samples'), CATDS: 9.3701498593083701E-2) is reported as 129 nM.

`Cl.Nc1c(C(=O)c2cccc(C#CCN3CCCCC3)c2)cnn1-c1ccc(F)cc1` [RO1154461-001] gave a potency estimated from few doses (ABL2; compound concentrations: 100 nM and 1000 nM (sheet 'Samples'), CATDS: 1.9255632348685402E-2) of 323 nM, a potency estimated from few doses (BTK; compound concentrations: 100 nM and 1000 nM (sheet 'Samples'), CATDS: 1.2670518401124599E-2) of 863 nM and a potency estimated from few doses (BUB1; compound concentrations: 100 nM and 1000 nM (sheet 'Samples'), CATDS: 1.00986377445768E-2) of 1860 nM. For the same molecule, the potency estimated from few doses (EPHB1; compound concentrations: 100 nM and 1000 nM (sheet 'Samples'), CATDS: 2.02427776556733E-2) was 292 nM, the potency estimated from few doses (LCK; compound concentrations: 100 nM and 1000 nM (sheet 'Samples'), CATDS: 1.3782974497271E-2) was 687 nM and the potency estimated from few doses (NUAK2; CATDS: 1.07977981674066E-2) was 1430 nM. The potency estimated from few doses (PAK6; compound concentrations: 100 nM and 1000 nM (sheet 'Samples'), CATDS: 1.2359364494815299E-2) was 927 nM.
